From PubChem BioAssay AID463173 (ICCB-Longwood Screening Facility, Harvard Medical School, 2010)
Out of some 52,000 compounds screened, about 4,300 (8.3%) were called active. This is one part of a sample in which actives are shown more often than they occur. Unmarked numbers belong to inactive results. No stated cut-off is given here; in the data, active means survival mostly below about 52% (no sharp cut-off); inactive means mostly above about 56%.

Each molecule was assayed on DeltatarO mutant (assay: growth inhibition of S. aureus wild type versus tarO mutant, primary screen, teichoic acid synthesis inhibitors, RN4220, OD600 (AID 463173)). Settings: OD600, 18 h, hits give low values, screened at 18.75 µg/mL (by protocol).
CCOC(=O)c1c(C)[nH]c(CCC(=O)NCc2ccccc2Cl)c1C showed a survival of 98%.
In the case of COc1ccc(OC)c(NC(=O)CSC2=Nc3ccccc3C3=NC(CCC(=O)NCCc4ccccc4)C(=O)N23)c1 (configuration not stated), the survival was 80%.
In the case of COc1ccc(OC(=O)c2cc(-c3ccc4c(c3)OCCO4)on2)cc1, the survival was 101%.
In the case of CC(=O)c1ccc(NC(=O)Cn2ncc3c4ccccc4n(Cc4ccccc4)c3c2=O)cc1, the survival was 73%.
Molecule CCc1ccccc1NC(=O)c1ccc(F)c(S(=O)(=O)N2CCN(c3cccc(Cl)c3)CC2)c1 has a survival of 88%.
With Cc1nnc2c(N3CCN(c4ccccc4)CC3)nc3ccc(C(=O)c4ccccc4)cc3n12 the survival was 80%.
For CCc1ccc(NC(=O)C2CCCN(S(=O)(=O)c3cccc4cccnc34)C2)cc1 (configuration not stated), the survival was 58% (active).
Cc1ccc(NC(=O)Cn2c(=O)n(Cc3nc(-c4ccccc4)no3)c(=O)c3cc4c(cc32)OCO4)cc1C gave a survival of 77%.
COc1cc(C(=O)N2CCN(CCc3ccncc3)CC2)cc(OC)c1OC showed a survival of 89%.
COc1ccc(-n2cc(C(=O)NCCc3ccc(C)cc3)c3ccccc3c2=O)cc1 showed a survival of 53%.
Work on COc1ccc(NC(=O)CSc2nc3ccccc3n2CC(=O)N(C)c2ccc(F)cc2)cc1 yielded a survival of 87%.
In the case of Cc1cccc(NC(=O)C2CCN(S(=O)(=O)c3ccc(F)cc3)CC2)c1C, the survival was 60%.
Cc1ccc(N=Cc2ccc(C)o2)cc1 gave a survival of 98%.
Cn1c(=O)n(C)c2cc(N3CCOCC3)c(NC(=O)c3ccccc3Br)cc21 was tested, and the survival was 82%.
For CCc1ccccc1NC(=O)Cn1c(=O)ccc2cc(S(=O)(=O)N3CCCC3)ccc21, the survival was 46% (active).
With Nc1nc(SC#CC(F)(F)F)ns1 the survival was 13% (active).
Work on CCCN1CCc2nc(N3CCN(CC)CC3)ncc2C1 yielded a survival of 72%.
With CNC(=O)C1CCC(Cn2c(=O)c3sccc3n(Cc3ccc(F)cc3)c2=O)CC1 (configuration not stated) the survival was 79%.
With Cc1ccccc1CNC(=O)c1ccc2nc(SCc3ccc(F)cc3)n(C)c2c1 the survival was 60%.
CCn1cc2nc(SCc3cccc(F)c3)n(CCc3ccccc3)c(=O)c2n1 was tested, and the survival was 71%.
Molecule COc1cc(NC(=O)CSc2nc3ncccc3o2)cc(OC)c1 has a survival of 64%.
In the case of COc1ccccc1N1CCN(S(=O)(=O)c2c(C)sc3ncn(CC(=O)N(C)c4ccc(Cl)cc4)c(=O)c23)CC1, the survival was 65%.
O=C(NCc1ccco1)c1ccc2c(c1)N(Cc1ccc(Cl)cc1)C(=O)c1ccccc1S2 showed a survival of 71%.
In the case of CC(C)(C)OC(=O)N1CCC(c2nnc(SCc3ccccc3F)o2)CC1, the survival was 57%.
COc1cc(NS(=O)(=O)c2ccc(-c3cc(C)no3)cc2)cc(OC)c1 gave a survival of 99%.
Molecule Cc1cc2nn(-c3ccccc3)nc2cc1NC(=O)Cc1ccc(Cl)cc1 has a survival of 89%.
Work on Cn1cnnc1SCC(=O)O yielded a survival of 85%.
For CCc1nn2c(-c3ccccc3OC)ccnc2c1-c1ccc(F)cc1, the survival was 2% (active).
N#Cc1c(-n2ncnc2-c2cccc(Br)c2)sc2c1CCCCC2 was tested, and the survival was 23% (active).
COc1ccc(C2CC(=O)c3c([nH]c(C(=O)OC4CCCC4)c3C)C2)cc1OC (configuration not stated) gave a survival of 128%.
Molecule CCOC(=O)COc1ccc(CC)cc1C(=O)c1ccn2nc(-c3ccc(C)cc3)cc2n1 has a survival of 75%.
In the case of CCc1sc(Nc2cccc(Cl)c2)nc1-c1cc2cccc(OC)c2oc1=O, the survival was 90%.
In the case of O=C(CNC(=O)c1ccc(F)cc1)OCc1cc(=O)n2nc(C3CC3)sc2n1, the survival was 81%.
In the case of COc1ccc(-n2ccn(CC(=O)Nc3ccccc3C(F)(F)F)c(=O)c2=O)cc1OC, the survival was 80%.
For Cc1ccc(CNC(=O)CN2CCN(Cc3ccc(F)cc3)C2=O)cc1, the survival was 95%.
CCOc1ccc(NC(=O)CN2C(=O)COc3ccc(S(=O)(=O)NC4CCCC4)cc32)cc1 was tested, and the survival was 73%.
With COc1ccc(N2CCN(C(=O)CN3C(=O)COc4ccc(S(=O)(=O)N5CCC(C)CC5)cc43)CC2)cc1 the survival was 81%.
Molecule CCCCOc1cccc(C(=O)N(Cc2ccc(Cl)cc2)C2CCS(=O)(=O)C2)c1 (configuration not stated) has a survival of 54%.
CCCCc1cc(=O)oc2cc(C)c3c(C(C)(C)C)coc3c12 gave a survival of 102%.
Cc1cccc(C)c1Nc1c(-c2ccsc2)nc2cccc(C)n12 gave a survival of 54%.
CC(=O)c1cccc(Nc2cc(C)nc3nc(Cc4ccccc4)nn23)c1 gave a survival of 62%.
With COC(=O)c1cc(S(=O)(=O)NCC2CCN(Cc3cccc(F)c3)CC2)cn1C the survival was 122%.
With Cc1cccc(Cn2c(COc3ccc(Cl)cc3)nc3ccccc32)c1 the survival was 59%.
For COc1ccc(Nc2oc(/C=C/c3ccc(OC)c(OC)c3)nc2C#N)cc1, the survival was 73%.
CCOC(=O)c1c(C)[nH]c(C)c1S(=O)(=O)N1CCCC(C(=O)N2CCN(c3ccccc3F)CC2)C1 (configuration not stated) was tested, and the survival was 84%.
With COc1ccc(C(CC(=O)NCc2ccccc2Cl)N2Cc3ccccc3C2=O)cc1OC (configuration not stated) the survival was 80%.
With Cc1cccc(N2C(=O)C3C(C(=O)NC4CC4)C4C=CC3(O4)C2C(=O)NC2CCCC2)c1 (configuration not stated) the survival was 75%.
Work on COc1ccc(CCNC(=O)Cn2nc(-c3ccc(Cl)cc3)ccc2=O)cc1OC yielded a survival of 75%.
Work on O=C(C1CC2c3ccccc3C1c1ccccc12)N1CCOCC1 (configuration not stated) yielded a survival of 86%.
For O=C(NC1CCCCC1)c1ccc2c(c1)sc1nc(-c3ccc(F)cc3)cn12, the survival was 62%.
With CCCNC(=O)c1c(O)c2ccccc2n(C)c1=O the survival was 93%.
With CCc1ccc(OC(C)c2nc(-c3ccc(-n4cccc4)cc3)no2)cc1 (configuration not stated) the survival was 48%.
With CCOc1cc(Cl)c(S(=O)(=O)n2cc(C)nc2CC)cc1Cl the survival was 3% (active).
O=C(Nc1nnc(S(=O)(=O)N2CCCC2)s1)c1ccccc1Cl was tested, and the survival was 117%.
Work on Cc1nnc(NC(=O)c2nc(SCc3ccccc3F)ncc2Cl)s1 yielded a survival of 90%.
In the case of COc1ccc2c(c1)c1c(c(=O)n(CCc3ccccc3)c(=O)n1Cc1cccc(Cl)c1)n2C, the survival was 76%.
With Cc1ccc(S(=O)(=O)c2nc(-c3ccco3)oc2SC(C)C)cc1 the survival was 47%.
With CC(C)c1ccc(Nc2cc(C(=O)NCCc3ccccc3)c3ccccc3n2)cc1 the survival was 81%.
Molecule N#C/C(=C\c1cn(CC(=O)N2CCCC2)c2ccccc12)C(=O)NCc1ccc2c(c1)OCO2 has a survival of 66%.
For CC(Sc1cn(CCNC(=O)c2ccccc2F)c2ccccc12)c1ccccc1 (configuration not stated), the survival was 42% (active).
For CC(C)C(=O)OCc1cc(=O)n2nc(C3CC3)sc2n1, the survival was 86%.
For COc1ccc(-c2c(C)nn3c(-c4ccccc4)cc(C)nc23)cc1OC, the survival was 38% (active).
With COc1ccc(CNC(=O)c2ccc3nc(-c4ccc(F)cc4)c(-c4ccc(F)cc4)nc3c2)cc1 the survival was 78%.
CCN(CC)CCCNC(=O)c1cn(CC)c2ccc(S(=O)(=O)N3CCC(C)CC3)cc2c1=O was tested, and the survival was 105%.
For Cc1ccc(Sc2c(C)nn(-c3ccccc3)c2OC(=O)C(C)(C)C)cc1, the survival was -10% (active).
Fc1ccc(-n2ncc3c(N4CCC(Cc5ccccc5)CC4)ncnc32)cc1 showed a survival of 90%.
In the case of COc1ccc(NC(=O)c2oc3c(c2C)-c2nn(Cc4ccccc4Cl)cc2CC3)cc1OC, the survival was 53% (active).
With CCCN1C(=O)C(O)(CC(=O)c2ccc(OC)c(OC)c2)c2ccccc21 (configuration not stated) the survival was 146%.
COCCCn1c(SCC(=O)Nc2ccccc2OC)nc2c(sc3ccccc32)c1=O was tested, and the survival was 77%.
Fc1ccc([C@@H]2Nc3ccccc3[C@@H]3C=CC[C@@H]32)cc1 showed a survival of 56%.
Molecule Cn1c(=O)cc(SCC(=O)NCc2ccc(F)cc2)c2cc(Cl)ccc21 has a survival of 88%.
For COc1cccc(C(C(=O)NCc2ccco2)N(C(=O)Cn2nnc3ccccc32)C2CC2)c1OC (configuration not stated), the survival was 107%.
COc1ccc(NC(=O)c2sc3nc(C)c(C(=O)Nc4ccc(C)cc4C)c(-c4sccc4C)c3c2N)cc1 showed a survival of 91%.
For COc1ccccc1OCCn1c(-c2ccc(Cl)cc2)nc2ccccc2c1=O, the survival was 77%.
In the case of CNS(=O)(=O)c1cn(CC(=O)N2CCN(c3ccc(Cl)cc3)CC2)cc1S(=O)(=O)NC, the survival was 106%.
CC(C)c1ccc(C2N=C(N)Nc3nc4ccccc4n32)cc1 (configuration not stated) was tested, and the survival was 101%.
In the case of Cc1ccc(-n2nc3ccc(NC(=O)c4oc5ccc(C)cc5c4C)cc3n2)cc1, the survival was 38% (active).
Work on Cc1oc2ncnc(N3CCCCC3)c2c1C(=O)NCC1CCN(Cc2ccc(F)cc2)CC1 yielded a survival of 77%.
For COc1ccc(-c2nc3sc(CCNS(=O)(=O)c4c(C)cc(C)cc4C)c(C)n3n2)cc1, the survival was -1% (active).
CCOc1ccc(Nc2c(S(=O)(=O)c3ccccc3)cnc3ccc(CC)cc23)cc1 was tested, and the survival was 34% (active).
With CCc1ccc(C(=O)CC2(O)C(=O)N(CCc3ccccc3)c3ccc(Cl)cc32)cc1 (configuration not stated) the survival was 19% (active).
In the case of Cc1nc2cc3ccccc3cc2c(=O)[nH]1, the survival was 47% (active).
For Cc1ccc(Nc2c(-c3ccc(C)cc3)nc3cnccn23)cc1, the survival was 35% (active).
Cc1ccc(-n2c(C)cc(/C=C(\C#N)C(=O)Nc3ccc(C)c(C)c3)c2C)cc1 gave a survival of 48%.
Work on CSc1ccc(C2c3[nH]c4ccccc4c3CCN2C(=O)CCC2CCCC2)cc1 (configuration not stated) yielded a survival of 74%.
Molecule COc1ccc(OC)c(CNc2ncnc3onc(-c4ccc(Cl)cc4)c23)c1 has a survival of 53%.
In the case of COc1ccc2oc(=O)cc(CN3CCN(c4ccc(F)cc4)CC3)c2c1, the survival was 61%.
